Source: PubChem (several laboratories)
PfHsp90 yeast 2 = growth inhibition of yeast expressing Plasmodium Hsp90; inhibition, % at 9.4 µM; S. cerevisiae expressing PfHsp90, BacTiter-Glo ATP, 48 h; yeast lacking PDR1 and PDR3 efflux regulators; actives 0.32% (n = 310,000);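 active means every replicate shows inhibition above about 80%, whatever the replicate mean, limit read from the data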;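 further: 0% = DMSO neutral controls and 100% = 20 µM radicicol positive controls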
tim23-1 inh = tim23-1 yeast growth inhibition | S. cerevisiae tim23-1 growth, BacTiter-Glo luminescence, 24 h | inhibition, % at 20 µM | actives 1.3% (n = 330,000) | AID 463212;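 active means growth inhibition of the mutant yeast at or above 50%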;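 further: temperature-sensitive mutant grown at 25 °C; plate controls were DMSO-treated mutant yeast for no effect and medium wells lacking yeast for full effect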
SKKanGAS inh = SKKanGAS growth inhibition. AID 1662. inhibition, % at 7.5 µM. actives 1.3% (n = 300,000). S. pyogenes SKKanGAS, kanamycin growth, BacTiter-Glo, 6 h;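 active means mean replicate score, as percent of positive control median, at least 50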;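 further: strain carries kanamycin resistance gene driven by streptokinase promoter and grows in 40 µg/ml kanamycin; loss of luminescence reflects streptokinase promoter inhibition or plain growth inhibition; 0% = median of DMSO wells and 100% = positive control at its reference dose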
tim10-1 inh = inhibits growth of tim10-1 mutant yeast; S. cerevisiae tim10-1 ts strain growth, BacTiter-Glo, 24 h; inhibition, % at 20 µM; actives 2.2% (n = 330,000); AID 463190;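 active means inhibition of at least 40%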;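 further: mutant grown at 25 °C; 0% = DMSO wells with yeast and 100% = wells holding no yeast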
NALP3 yeast inh = inhibitors of NALP3 inflammasome in yeast; actives 0.39% (n = 330,000); inhibition, % at 10 µM; Yeast reconstituted NLRP3/ASC/caspase-1, beta-gal luminescence, 24 h; AID 2825;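 active means inhibition of 50% or more; inactive means inhibition below 50%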;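 further: plate controls were induced DMSO wells for no effect and uninduced yeast grown without galactose for full effect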
TIM10 inh = TIM10 yeast growth inhibition | S. cerevisiae TIM10 strain growth, BacTiter-Glo luminescence, 24 h | inhibition, % at 10 µM | actives 1.4% (n = 330,000) | AID 463195;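 active means inhibition of 40% or more at the single tested concentration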;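 further: wild-type TIM10 isogenic control strain grown at permissive 25 °C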
tim23-1 confirm = tim23-1 yeast growth inhibition, confirmed; shares compounds with tim23-1 inh; S. cerevisiae tim23-1 growth, BacTiter-Glo luminescence, 24 h; inhibition, % at 20 µM; actives 83% (n = 4,400); AID 463218;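 active means inhibition above about 39% in either of two replicate wells at 20 µM, limit read from the data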;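 further: temperature-sensitive tim23-1 mutant grown at 25 °C; 0% = DMSO wells with yeast and 100% = medium wells without yeast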
* marks the source's active call; other numbers are inactive results. Hits are enriched below; roughly 4.5% of the tested compounds scored in any of these assays.

Results for Cn1nc(-c2ccccc2F)c2cc(C(=O)Nc3ccc4c(c3)OCCO4)sc21 ?
PfHsp90 yeast 2: -3; tim23-1 inh: 54*; SKKanGAS inh: 26; tim10-1 inh: 38; NALP3 yeast inh: 16; TIM10 inh: 27; tim23-1 confirm: 55*

What do the screens show for `COc1ccc(OC)c(-c2csc(NC(=O)Cc3ccc(F)cc3)n2)c1`?
PfHsp90 yeast 2: -13; tim23-1 inh: 55*; SKKanGAS inh: 18; tim10-1 inh: 25; NALP3 yeast inh: 28; TIM10 inh: 17; tim23-1 confirm: 43*

What do the screens show for `COc1ccc2nc(NC(=O)c3ccco3)sc2c1`?
PfHsp90 yeast 2: 59; tim23-1 inh: 52*; SKKanGAS inh: -1; tim10-1 inh: 29; NALP3 yeast inh: 34; TIM10 inh: 28; tim23-1 confirm: 37

How did CCOC(=O)c1c(NC(=O)COC(=O)CCNS(=O)(=O)c2ccccc2)sc(C(=O)N(C)C)c1C do in these assays?
PfHsp90 yeast 2: -2; tim23-1 inh: 12; tim10-1 inh: 2; NALP3 yeast inh: 6; TIM10 inh: 10

What do the screens show for `O=S(=O)(c1ccc2ccccc2c1)N1CCN(S(=O)(=O)c2c(F)cccc2F)CC1`?
PfHsp90 yeast 2: 5; tim23-1 inh: -4; tim10-1 inh: -8; NALP3 yeast inh: 8; TIM10 inh: -10

What do the screens show for `COc1ccc(CCNC(=O)CSc2nnc(CNC(=O)c3c(F)cccc3Cl)o2)cc1OC`?
PfHsp90 yeast 2: 13; tim23-1 inh: 9; SKKanGAS inh: -7; tim10-1 inh: 19; NALP3 yeast inh: 3; TIM10 inh: -13

What do the screens show for `C(=N\Nc1nncc2ccccc12)/c1ccccn1`?
PfHsp90 yeast 2: -5; tim23-1 inh: 49; SKKanGAS inh: 2; tim10-1 inh: -22; NALP3 yeast inh: 18; TIM10 inh: 17

What do the screens show for `COCC(=O)N/N=C\c1ccccc1OC/C=C/c1ccccc1`?
PfHsp90 yeast 2: -28; tim23-1 inh: 51*; SKKanGAS inh: -2; tim10-1 inh: 25; NALP3 yeast inh: 9; TIM10 inh: 19; tim23-1 confirm: 39*

Results for CN(C(=S)NC(=O)c1ccc(F)cc1)C1CCCCC1 ?
PfHsp90 yeast 2: 14; tim23-1 inh: 34; SKKanGAS inh: -1; tim10-1 inh: 20; NALP3 yeast inh: 33; TIM10 inh: 17

Results for O=C(/C=C\Nc1cccc(F)c1)c1cccs1 ?
PfHsp90 yeast 2: -9; tim23-1 inh: 53*; SKKanGAS inh: 2; tim10-1 inh: 8; NALP3 yeast inh: 33; TIM10 inh: 24; tim23-1 confirm: 51*

Results for CCCC(O)(c1ccc(Cl)cc1)C(CN1CCOCC1)c1ccc(Cl)cc1 (configuration not stated) ?
PfHsp90 yeast 2: -9; tim23-1 inh: 57*; SKKanGAS inh: 30; tim10-1 inh: -3; NALP3 yeast inh: 5; TIM10 inh: 29; tim23-1 confirm: -9

What do the screens show for `O=C1NC(=O)c2cc([N+](=O)[O-])cc3cccc1c23`?
PfHsp90 yeast 2: -9; tim23-1 inh: 62*; SKKanGAS inh: 5; tim10-1 inh: 3; NALP3 yeast inh: 8; TIM10 inh: -17; tim23-1 confirm: 49*

How did CCN(CCCNC(=O)CNC(=O)c1nn(-c2ccc(OC)c(OC)c2)c(=O)c2ccccc12)c1ccccc1 do in these assays?
PfHsp90 yeast 2: -10; tim23-1 inh: 9; SKKanGAS inh: 7; tim10-1 inh: 7; NALP3 yeast inh: 6; TIM10 inh: 5

Results for C=CCc1c(C)nc(SC)nc1Nc1ccc(C(C)=O)cc1 ?
PfHsp90 yeast 2: -3; tim23-1 inh: 50*; SKKanGAS inh: 4; tim10-1 inh: 31; NALP3 yeast inh: 16; TIM10 inh: 11; tim23-1 confirm: 45*

What do the screens show for `CN(C)S(=O)(=O)c1ccc(C(=O)OCn2nnc3ccccc3c2=O)cc1`?
PfHsp90 yeast 2: -1; tim23-1 inh: 54*; SKKanGAS inh: -3; tim10-1 inh: 5; NALP3 yeast inh: 9; TIM10 inh: -11; tim23-1 confirm: 32

What do the screens show for `O=C(CCS(=O)(=O)Cc1ccccc1F)NCCc1ccc(Cl)cc1`?
PfHsp90 yeast 2: 7; tim23-1 inh: 10; SKKanGAS inh: 2; tim10-1 inh: 1; NALP3 yeast inh: 1; TIM10 inh: -12

What do the screens show for `O=C(O)CN1C(=O)/C(=C\c2cn(-c3ccccc3)nc2-c2ccccc2)SC1=S`?
PfHsp90 yeast 2: -2; tim23-1 inh: 15; SKKanGAS inh: 23; tim10-1 inh: 4; NALP3 yeast inh: 23; TIM10 inh: -10

Results for COC1=CC(=O)c2ccccc2C1=O ?
PfHsp90 yeast 2: -3; tim23-1 inh: 78*; tim10-1 inh: 38; NALP3 yeast inh: -35; TIM10 inh: 25; tim23-1 confirm: 79*

Results for CC(OC(=O)C1=COCCO1)C(=O)NC1CCCCC1C (configuration not stated) ?
PfHsp90 yeast 2: -17; tim23-1 inh: -7; tim10-1 inh: 2; NALP3 yeast inh: 2; TIM10 inh: 6

What do the screens show for `Cc1nn(-c2ccc(F)cc2)c(C)c1NS(=O)(=O)c1ccc2ccccc2c1`?
PfHsp90 yeast 2: -14; tim23-1 inh: 66*; SKKanGAS inh: -3; tim10-1 inh: 0; NALP3 yeast inh: 1; TIM10 inh: 20; tim23-1 confirm: 60*

How did C/C(=N/NC(=O)CNS(=O)(=O)c1ccccc1)c1ccc(Br)cc1 do in these assays?
PfHsp90 yeast 2: 9; tim23-1 inh: -9; SKKanGAS inh: -3; tim10-1 inh: -10; NALP3 yeast inh: 4; TIM10 inh: 3

Results for CCc1nnc(N2C(=O)c3ccc(Oc4ccc([N+](=O)[O-])cc4)cc3C2=O)s1 ?
PfHsp90 yeast 2: 8; tim23-1 inh: 64*; SKKanGAS inh: 5; tim10-1 inh: 29; NALP3 yeast inh: 17; TIM10 inh: 34; tim23-1 confirm: 39

How did O=C(NCC(=O)N1CCOCC1)c1ccccc1 do in these assays?
PfHsp90 yeast 2: 2; tim23-1 inh: 1; SKKanGAS inh: 1; tim10-1 inh: -7; NALP3 yeast inh: 2; TIM10 inh: 9

What do the screens show for `Cn1c(N2CCN(C(=O)Nc3ccc(F)cc3)CC2)nc2ccccc21`?
PfHsp90 yeast 2: 14; tim23-1 inh: -2; SKKanGAS inh: -6; tim10-1 inh: -11; NALP3 yeast inh: 14; TIM10 inh: 7

Results for O=C(N/N=C\c1ccc(-c2ccccc2[N+](=O)[O-])o1)C1COc2cc3ccccc3cc2O1 (configuration not stated) ?
PfHsp90 yeast 2: 6; tim23-1 inh: 58*; SKKanGAS inh: 16; tim10-1 inh: 17; NALP3 yeast inh: 13; TIM10 inh: 36; tim23-1 confirm: 53*

How did Cc1ccc(/C=C2/NC(=O)N(c3ccccc3)C2=O)o1 do in these assays?
PfHsp90 yeast 2: 18; tim23-1 inh: 14; SKKanGAS inh: 5; tim10-1 inh: 7; NALP3 yeast inh: 2; TIM10 inh: -5

What do the screens show for `CCOC(=O)C1=NNC(C(=O)OCC)C1C(=O)OCC` (configuration not stated)?
PfHsp90 yeast 2: -3
